Our source for the growth values is PubChem BioAssay (NCI).

This is part of a sample that, as a whole, favours compounds with a hit. Of some 83,000 tested, about 20% had one in any assay.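 96-well plates, one dose, 48 hours. Percent growth reported; active if below 10.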 A number with no mark means an inactive call. Calls of active or inactive are those of the source.

The experiment concerns COLO 205 colon. As to the kind of experiment: NCI-60 one-dose screen, 48 h (100 = growth as untreated, 0 = no growth, -100 = all killed). The conditions noted are these: 10 µM unless noted.
For the compound `COc1cc2c(c(OC)c1OC)C(=O)CC(c1cccc(NC(=O)[C@@H](N)CC(C)C)c1)O2` (stereo partly drawn), the growth is 118%.
Consider `CN1CCN(/C(=N\c2sc(-c3ccccc3)nc2-c2ccccc2)c2ccccc2)CC1`, for which the growth was 42%.
For `Cc1ccc(-c2nnc3ccc(N/N=C/c4ccccc4)nn23)cc1`, the growth was 98.4%.
Under `COc1ccc(C(=O)/C=C/c2ccccc2Br)cc1S(N)(=O)=O` stands -72.8% (active); under `CC1=C(C(=O)OCc2ccccc2)C(c2c(O)cc(O)cc2O)n2c(nc3ccccc32)N1` (stereo not drawn), 63.5%; under `CCCCc1c(Nn2cnnn2)no[n+]1[O-]`, 60.8%.
Turning to `CC(C)CSc1nc(NCCc2c[nH]c3ccccc23)c(C#N)c(-c2ccc(Cl)cc2)n1`, the growth is 41%.
Take `CN1CCc2c(sc3ncnc(N/N=C/c4ccc(Cl)cc4Cl)c23)C1`: the growth was -48% (active).
`N#Cc1c(-c2ccc(Br)cc2)nc2n[nH]c(-c3ccc(Br)cc3)c2c1-c1ccc(F)cc1`: the growth was 92.1%.
Under `CC(=O)OC[C@@]1(C)C2CC[C@]3(C)C(CC=C4C5CC(C)(C)CC[C@]5(C(=O)Nc5ccc(F)cc5)CC[C@]43C)[C@@]2(C)C[C@@H](OC(C)=O)[C@@H]1OC(C)=O` (stereo partly drawn) stands 43.1%; under `NS(=O)(=O)c1ccc(N=Nc2c(O)n(CC(=O)Nc3ccccc3Cl)c3ccccc23)cc1`, -19.1% (active); under `CCCCNC(=S)Nc1ccc(OCc2nc3ccccc3[nH]2)cc1`, 95.6%.
With `Cc1cc2nc3c4ccccc4n(CCCN(C)C)c3nc2cc1C`, the growth was -86.3% (active).
As to `COc1cc2c(c(OC)c1OC)C(=O)CC(c1cccc(NC(=O)c3cc(NC(=O)[C@@H](N)CO)ccc3C)c1)O2` (stereo partly drawn), the growth is 131%.
As for `CC(=O)OC[C@@]1(C)C2CC[C@]3(C)C(CC=C4C5CC(C)(C)CC[C@]5(C(=O)Nc5ccc(C)cc5)CC[C@]43C)[C@@]2(C)C[C@@H](OC(C)=O)[C@@H]1OC(C)=O` (stereo partly drawn), the growth is 48.8%.
For the compound `Cc1ccc(C(=O)CSc2nc3ccc(F)cc3c(=O)n2-c2ccc(Cl)cc2)cc1`, the growth was 69.9%.
Consider `COc1ccc(-c2ccnc(SCc3cc4cc(Cl)ccc4[nH]c3=O)n2)cc1`, for which the growth was 105%.
As for `COc1cc(-c2ccc(/C=N/NC(=O)c3[nH]c4ccc(Br)cc4c3-c3ccccc3)o2)cc(OC)c1OC`, the growth is 94.7%.
For `CC1=C(C(=O)OC(C)C)C(c2cccc(O)c2)NC(=S)N1` (stereo not drawn), the growth is 107%.
For the compound `COc1cccc(COc2ccc(NC(=O)Nc3ccc(Cl)c(C(F)(F)F)c3)cc2)c1`, the growth is 46.2%.
Consider `COc1ccc(C(=O)Nc2n[nH]c(Nc3ccccc3)c2C#N)cc1`, for which the growth was 106%.
Regarding `O=C(c1ccc(OCCN2CCOCC2)cc1)C1[C@H](c2ccc(Cl)cc2)[C@@H](c2ccccc2)NC12C(=O)Nc1ccc(Cl)cc12` (stereo partly drawn), the growth is -20.1% (active).
Under `O=C(N=Nc1c(O)[nH]c2ccc([N+](=O)[O-])cc12)c1ccc2nc(-c3ccccc3)[nH]c2c1` stands 28.4%.
For `CCN(CC)C(=O)N/C(N)=N/c1nc2ccccc2s1`, the growth is 86.4%.
Under `Nc1nnc(-c2c[nH]c3ncc(Br)cc23)c(-c2c[nH]c3ccc(F)cc23)n1` stands 16.2%; under `O=C(COc1ccc(NC(=O)Nc2ccccc2)cc1)N=Nc1c(O)[nH]c2ccc([N+](=O)[O-])cc12`, -29.9% (active).
As to `CC(=O)Nc1ccc(-n2cnc3cc(-c4ccc(O)cc4)ccc32)cc1C(F)(F)F`, the growth was 43.8%.
Under `CN(C)CCn1c2ccccc2c2nc3cc4ccccc4cc3nc21` stands 17.1%; under `COc1cc2oc(-c3cccc(C(=O)Nc4cccc([N+](=O)[O-])c4)c3)cc(=O)c2c(OC)c1OC`, 91%.
Take `Cc1cccc(NC(=O)[C@]23CCC(C)(C)CC2C2=CCC4[C@@]5(C)C[C@@H](O)[C@H](O)[C@@](C)(CO)C5CC[C@@]4(C)[C@]2(C)CC3)c1` (stereo partly drawn): the growth was -31.7% (active).
For `O=C(/C=C/c1cccc(OCc2ccccc2)c1)c1nc2ccccc2[nH]1`, the growth was -31.7% (active).
Under `COc1ccc(N2N=C(c3ccc4c(c3)OCO4)CC2c2cccc(NC(=O)CCNS(=O)(=O)c3ccc(Cl)cc3)c2)cc1` (stereo not drawn) stands 29.2%; under `CN(C)c1ccnc(CNCCSC2(c3ccccc3)c3ccccc3C=Cc3ccccc32)c1`, -84.7% (active); under `CC1=C(C(=O)c2ccccc2)C(c2ccc(-n3cncn3)cc2)n2c(nc3ccccc32)N1` (stereo not drawn), 95.4%.
On to `Cc1cnc(C(=O)NNc2nc3cc(F)ccc3n3c(C(=O)N4CC5CC(C4)N5)ccc23)cn1`, for which the growth was 10.5%.
As to `CN(C)CCCNC(=O)c1cc(NC(=O)c2cc(NC(=O)c3ccc(C#Cc4ccccc4)cc3)cn2C)cn1C`, the growth was -74.9% (active).
Turning to `N/C(=N\N=C\c1ccc([N+](=O)[O-])cc1)c1c(N)nc(=S)[nH]c1-c1ccc(Cl)cc1Cl`, the growth is 115%.
On to `C=C1CCC2C3(C)COC(c4cccc(F)c4)OC3CCC2(C)C1C/C=C1/C(=O)OCC1O` (stereo not drawn), for which the growth was -51.5% (active).
